Results reported in the supplement of paper PMC12494721.
Where a name gives a salt, the structure may show the parent alone.

What follows are compounds tested on Klebsiella aerogenes DSM 30053 (assay: fold change of Putrescine concentration vs plate DMSO controls (fold change (ratio)); higher = more amine produced, active = hit call of the paper (significant change in both replicates, either direction)). Details: incubation time: 27 h, anaerobic, 37 °C;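 for the amine columns active = adjusted P below 0.05 in both replicates with a change the same way and a mean fold change under 0.8 or over 1.25; inactive = the rest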.
In short: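 Anaerobic mGAM cultures of four gut bacterial strains were grown at 37 °C for 27 h in 80 µL wells, starting at OD 0.1 before 1:1 dilution. Compounds were at 20 µM final (sweeteners 50 µM). Whole cultures were extracted with cold acetonitrile/methanol containing 0.1% formic acid and centrifuged. Amines were quantified by LC–triple-quadrupole MS (dynamic MRM) against external calibration curves and drift-corrected within batch. Each value is the fold change versus plate DMSO controls, averaged over 2 biological replicates.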

Fold change of Putrescine concentration, inactive:
Oc1c(Cl)cc(Cl)cc1Sc1cc(Cl)cc(Cl)c1O [Bithionol] (20 µM) 1.02
CO[C@@]1(NC(=O)C2SC(=C(C(N)=O)C(=O)O)S2)C(=O)N2C(C(=O)O)=C(CSc3nnnn3C)CS[C@@H]21 (some centres undefined) [Cefotetan] (20 µM) 0.978
N#CC(c1ccc(Cl)cc1)c1c(Cl)cc(-n2ncc(=O)[nH]c2=O)cc1Cl (centres undefined) [Diclazuril] (20 µM) 0.967
CN(C)CCCN1c2ccccc2Sc2ccc(C(F)(F)F)cc21 [Triflupromazine hydrochloride] (20 µM) 0.998
CCC(=O)OCC(=O)[C@@]1(OC(=O)CC)[C@@H](C)C[C@H]2[C@@H]3CCC4=CC(=O)C=C[C@]4(C)[C@@]3(Cl)[C@@H](O)C[C@@]21C [Beclomethasone dipropionate] (20 µM) 1.01
O=C1CN(/N=C/c2ccc(-c3ccc([N+](=O)[O-])cc3)o2)C(=O)N1 [Dantrolene sodium salt] (20 µM) 0.979
CC(C)(C(=O)O)c1ccc(C(O)CCCN2CCC(C(O)(c3ccccc3)c3ccccc3)CC2)cc1 (centres undefined) [Fexofenadine hydrochloride] (20 µM) 0.999
C[C@H]1[C@@H](O)O[C@@H]2O[C@@]3(C)CC[C@H]4[C@H](C)CC[C@@H]1[C@@]24OO3 [Artenimol] (20 µM) 1.01
CC(C)(C)NC[C@H](O)COc1ccccc1C1CCCC1 [Penbutolol sulfate] (20 µM) 0.997
